# Sampled rows, rich in hits. Any-hit rate of the full collection: about 2.8%.
# POLB inh – blocks human DNA polymerase beta activity; Pol beta primer extension/strand displacement, fluorescence kinetic; AID 485314; P06746; hit rate 1.3% among 340,000; Potency, µM (titrated, usually from 114 µM), hits mostly inhibitors
#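 Reaction started by 50 nM substrate onto compound-treated Pol beta (10 nM, 15 min preincubation, room temperature); plates read at 0 min and 10 min. Normalized concentration-effect data fitted by four-parameter Hill equation.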
# PI5P4Ka inh – inhibitors of human PI5P4K alpha; P48426; PI5P4Kalpha enzyme, ADP-Glo luminescence, 60 min; active compounds read low; max response, %; hit rate 1.2% among 330,000; AID 652105; active = max response of -50% or lower; inconclusive = between -30% and -50%; inactive = -30% or higher; also: value at the top dose of about 77 µM
#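 Reactions run in 0.038 M HEPES pH 7.4, 0.28 mM EGTA, 0.1% CHAPS and 5% DMSO, with PI5P4Kalpha, substrate, compound and 5 microM ATP final, one hour at room temperature. Readout is ADP-Glo luminescence.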
# WRN helicase inh – WRN helicase (human) inhibition. Q14191. WRN helicase unwinding, fluorescent forked duplex, kinetic. Potency, µM (series often up to 114 µM), hits mostly inhibitors. hit rate 0.46% among 360,000. AID 651768; also: nearly all actives have a fitted effect of over 55% in size
#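 Screening of the MLSMR collection measured strand separation of a quenched forked DNA duplex (100 nM) by 20 nM WRN with 2 mM ATP, all final. Compounds were preincubated with enzyme 15 min at room temperature.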
# Pol kappa inh – blocks human DNA polymerase kappa activity; AID 588579; hit rate 0.53% among 400,000; Potency, µM (titrated, usually from 107 µM), usual class: inhibitors; purified Pol kappa, fluorescent DNA synthesis assay, 10 min; Q9UBT6
#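 Here, compound and 10 nM enzyme are combined for 15 min at room temperature; adding 50 nM substrate (final) starts DNA synthesis, tracked by fluorescence at 0 and 10 min against buffer-only wells.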
# POLI inh – inhibitors of human DNA polymerase iota; Potency, µM (highest dose often 115 µM), usual class: inhibitors; Q9UNA4; Pol iota fluorescent replication assay, 10 min; hit rate 1% among 390,000
# Target sequence (Q9UNA4 whole entry, looked up): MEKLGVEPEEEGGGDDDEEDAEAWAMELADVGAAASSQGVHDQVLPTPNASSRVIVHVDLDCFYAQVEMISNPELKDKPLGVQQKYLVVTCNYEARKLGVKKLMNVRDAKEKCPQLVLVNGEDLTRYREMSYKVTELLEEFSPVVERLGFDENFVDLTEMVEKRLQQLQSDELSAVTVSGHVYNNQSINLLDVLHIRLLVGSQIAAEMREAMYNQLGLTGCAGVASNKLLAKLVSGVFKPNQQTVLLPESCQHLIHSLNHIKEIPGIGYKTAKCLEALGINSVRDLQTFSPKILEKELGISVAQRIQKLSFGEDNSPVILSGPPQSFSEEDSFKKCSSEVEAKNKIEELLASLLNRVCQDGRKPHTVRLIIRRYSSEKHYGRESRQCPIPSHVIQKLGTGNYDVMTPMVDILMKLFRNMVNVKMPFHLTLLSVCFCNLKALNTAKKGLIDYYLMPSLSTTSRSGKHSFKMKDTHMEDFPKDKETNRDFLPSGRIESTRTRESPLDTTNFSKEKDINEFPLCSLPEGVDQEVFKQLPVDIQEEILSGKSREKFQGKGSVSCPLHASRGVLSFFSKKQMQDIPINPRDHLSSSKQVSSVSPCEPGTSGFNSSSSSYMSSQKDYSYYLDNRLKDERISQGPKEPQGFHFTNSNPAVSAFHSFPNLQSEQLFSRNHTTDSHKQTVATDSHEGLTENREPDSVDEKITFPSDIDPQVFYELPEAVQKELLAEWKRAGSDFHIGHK
#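 Fluorescent replication assay read twice, at 0 min and 10 min after adding 50 nM (final) substrate. Enzyme (10 nM) and compounds were first incubated 15 min at room temperature; enzyme-free buffer wells were negative controls.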
# Pol eta inh – blocks human DNA polymerase eta activity; Q9Y253; recombinant Pol eta, fluorescent DNA replication assay; Potency, µM (series often up to 114 µM), usual class: inhibitors; hit rate 1.2% among 390,000; AID 588591
#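 Pol eta at 10 nM preincubated with compounds 15 min at room temperature; reaction started with fluorescent substrate (50 nM final) and read kinetically at 0 and 10 min.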
# Numbers stand for hits; n = inactive; u = inconclusive; x = no result given; ! = not confirmed by another sample; [ ] = remark or other dose. Unless noted, calls follow the shape of the dose curve; as a rule, active = well fitted curve in the direction sought with a large enough effect; inconclusive = small, poorly fitted or top-dose-only effect, or another doubt; inactive = no such curve, though single readings can be large; an effect the other way counts as inactive or inconclusive.
SMILES,POLB inh,PI5P4Ka inh,WRN helicase inh,Pol kappa inh,POLI inh,Pol eta inh
CC1=C(C(=O)OCc2ccccc2)C(c2ccccc2)NC(=O)N1CCCC(=O)O (stereo unspecified),n,-77,n,n,n,n
Cc1ccc(-c2nc3ncccc3o2)cc1NC(=O)c1ccc([N+](=O)[O-])o1,n,n,n,n,n,n
O=C1Nc2ccccc2C(=O)C1(Cl)Cc1ccccc1 (stereo unspecified),n,n,45µM,n,u,n
COC(=O)c1[nH]c2c(c1C)C(=O)CC(c1cccc(OC)c1)C2 (stereo unspecified),45µM,n,n,n,u,n
O=C(CC1c2ccccc2Oc2ccccc21)Nc1ccccc1F,n,n,n,n,89.1µM,n
O=S(=O)(c1ccccc1Br)N(Cc1ccccc1)CC(O)COCc1ccccc1 (stereo unspecified),x,n,n,n,n,n
Cc1ccc(NC2=C(NCCO)C(=O)c3ccccc3C2=O)cc1,n,n,n,n,20µM,n
O=C1CC(c2ccco2)Cc2[nH]c(=O)c(C(=O)Nc3ccccc3)cc21 (stereo unspecified),x,x,x,n,n,x
CCOc1ccc(S(=O)(=O)Nc2cc(NS(=O)(=O)c3ccc(OCC)cc3)cc(C(=O)O)c2)cc1,x,n,n,79.4µM,u,25.1µM
Cc1ccc2[nH]cc(C(c3ccccc3)c3cccs3)c2c1 (stereo unspecified),n,x,x,n,n,n
O=C(COC(=O)c1cccc2ccccc12)Nc1ncc(C(F)(F)F)cc1Cl,n,n,n,n,n,n
COc1ccc(OC)c(NC(=O)COC(=O)CNC(=O)c2ccc(OC)c(OC)c2)c1,n,n,n,n,n,n
Nc1nc2ncc(C(=O)c3cc(Cl)cc(Cl)c3O)cc2s1,n,-56.6,u,n,n,n
O=c1cc(-c2ccccc2F)oc2ccccc12,n,n,n,n,n,n
NC(=O)c1c(NC(=O)COC(=O)c2ccc(O)c(Cl)c2)sc2c1CCCC2,x,-55.3,n,n,u,50.1µM
CCOc1cc(OCC)cc(C(=O)N2CCC[C@H]2C(=O)N2CCC[C@H]2C(=O)NCc2ccccn2)c1,x,n,n,x,x,x
CC(C)NC(=O)N1CC2(CCN(C(=O)c3cccn3C)CC2)C1,x,x,x,n,x,x
CC(C)CCNC(=O)c1ccc2nc[nH]c2c1,n,n,n,n,n,n
COc1cc2cccc(OC)c(=O)c2c(O)c1OC,n,n,n,n,n,n
O=c1oc2c(O)c(O)cc3c(=O)oc4c(O)c(O)cc1c4c23,0.16µM,-100,x,0.79µM!,1.1µM!,0.79µM
Cc1cc(C(=O)CN2C(=O)C(=O)N(Cc3ccco3)C2=O)c(C)n1CCc1ccc(F)cc1,x,n,n,n,n,n
Cc1ccccc1NC(=O)c1nc2nccc(C)n2n1,n,x,x,x,x,x
CCOC(=O)/C=C1/SCC(=O)N1Cc1ccc(Br)cc1,x,n,n,n,n,n
NC(=O)CC[C@@H]1NC(=O)[C@H](CO)NC(=O)c2cc([N+](=O)[O-])cc(I)c2NCCC[C@@H](C(N)=O)NC(=O)[C@H](Cc2ccc(O)cc2)NC1=O,n,n,n,n,u,89.1µM
O=C(N/N=C/c1ccccn1)c1sc2ccccc2c1Cl,45µM,n,u,n,n,u
SMILES,POLB inh,PI5P4Ka inh,WRN helicase inh,Pol kappa inh,POLI inh,Pol eta inh
CS(=O)(=O)C1=NSC2=NC(=O)/C(=C\c3ccc(OC(=O)c4ccco4)c(Br)c3)C(=N)N21,u,-73,u,n,u,50µM
Clc1ccc2c(ccc[n+]2CCC2CCCCC2)c1,x,x,x,n,u,x
Cc1ccccc1-n1sc2cc(F)ccc2c1=O,n,-88,14µM,n,n,n
CCc1ccc(NC(=O)CSc2nc(NS(=O)(=O)c3ccccc3)cc(=O)[nH]2)cc1,20µM,n,n,n,n,n
COc1ccccc1C(=O)N/N=C/C(C)=C/c1ccccc1,u,n,n,n,n,n
Nn1c(SCC(=O)Nc2cc(C(F)(F)F)ccc2Cl)nncc1=O,n,u,u,u,79µM,u
COc1ccc(/C=C2\SC(N)=NC2=O)cc1Br,40µM,-51,n,n,u,u
CCN(Cc1ccc(Br)s1)C(=O)CSc1nnc(C2CC2)n1C1CC1,x,n,n,x,x,n
CC(C)(Cc1nc2ccccc2[nH]1)c1nc2ccccc2[nH]1,x,n,n,x,x,n
CCC(CC)C1=NN2C(=N)/C(=C/c3ccc(OC(=O)c4ccco4)cc3)C(=O)N=C2S1,n,n,n,n,u,n
COc1ccc(/C=C2/C(=O)N(c3cccc(F)c3)N=C2C)c(OC)c1,n,n,n,n,1.1µM,n
COc1ccccc1/C=C/C(=O)OC(C)CN1CCCCC1 (stereo unspecified),n,n,n,n,n,n
O=C(Oc1cc(=O)oc2c1c(=O)n1c3c(cccc23)CC1)c1ccccc1,39.8µM,n,n,n,u,n
O=C(COc1ccc2ccccc2c1)NNC(=O)C(=O)Nc1ccccc1,40µM,n,n,n,u,n
CC(C)c1ccc(NS(=O)(=O)c2ccc3[nH]cc(C(=O)N4CCC(C(N)=O)CC4)c(=O)c3c2)cc1,50µM,n,n[11.6 µM],n,u,18µM
COc1cc(C(C(=O)NCc2ccccc2)N(C(=O)c2snc(C(N)=O)c2N)C2CCCC2)cc(OC)c1OC (stereo unspecified),n,n,n,n,n,n
CCCCNS(=O)(=O)c1ccc2nc(-c3cccnc3)cc(C(=O)NCCCOCC)c2c1,44.7µM,x,x,n,n,n
COCCNS(=O)(=O)c1cc(-c2nn(C)c(=O)c3ccccc23)ccc1C,n,n,n,n,n,u
O=C(Nc1ccc(S(=O)(=O)N2CCOCC2)cc1)c1ccc(=O)[nH]c1,13µM,n,n,n,u,n
O=C(NCCCN1CCOCC1)c1sc2cc(Cl)ccc2c1Cl,n,n,n,n,n,n
COc1cc(C(=O)OCC(=O)NCc2ccco2)cc(OC)c1OC,u,n,n,n,u,u

# Assay outcomes as filed in PubChem.
